Results from PubChem BioAssay (NCI).
About 83,000 compounds went through this panel and 20% of them were active in at least one assay; those are over-represented in the sample as a whole.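 Interpretation: 100, growth as untreated; towards 0, rising growth inhibition; 0, no net growth; 0 to -100, cell death. Compounds scoring below 10 were considered active.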 Unmarked numbers belong to inactive results. Activity calls are given as the source filed them.

Tested on: UO-31 renal
Experiment: NCI-60 one-dose screen, 48 h (100 = growth as untreated, 0 = no growth, -100 = all killed)
Conditions: 10 µM unless noted
Method: Growth inhibition of the UO-31 human tumor cell line is measured as a screen for anti-cancer activity. Cells are grown in 96 well plates and exposed to the test compound for 48 hours. Compounds are tested at a single concentration, which is 10^-5 M for most compounds. The reported endpoint is percent growth (GI% or GIPRCNT), where numbers from 0 - 100% represent growth inhibition, and numbers from -100% - 0 represent cell death. For example, a value of 40 represents 60% growth inhibition. A value of 0 means no net growth occurred over the course of the experiment. A value of -40 indicates 40% of cells at the beginning of the experiment died by the end of the experiment. A value of -100 means all cells are dead at the end of the experiment.
NCI-60 Human Tumor Cell Lines Screen was performed using the standard one-dose NCI protocol, which is described in more detail at https://dtp.cancer.gov/discovery_development/nci-60/default.htm.
Compounds with GIPRCNT values below 10 were considered active. Activity score was based on GIPRCNT using the following formula: […]
Score is 0 for GIPRCNT values of 100 or above, 50 for GIPRCNT values of 0, and 100 for GIPRCNT values of -100.

Compound | growth
Cc1ccc(C(=O)NCCCNc2nccc(-n3ccc4cccnc43)n2)cc1 | 85.9%
O=S(=O)(NCCCNc1nccc(-n2ccc3cccnc32)n1)c1ccc(Br)cc1 | 107%
COc1ccc(C2=C(c3cc(OC)c(OC)c(OC)c3)C(=O)CC2)cc1 | 46.2%
CCCCOc1ccc(/C=C2/SC(N3CCCC3)=NC2=O)cc1 | 82.4%
Fc1ccc(-c2nc(-c3nc4ncccc4[nH]3)cc3c2[nH]c2ccccc23)cc1F | 41.9%
O=[N+]([O-])c1cnc(Sc2ccncn2)s1 | -88.3% (active)
Cc1ccc(S(=O)(=O)NCCCNc2cc(-c3cn(C(C)(C)C)nc3-c3cccc(O)c3)ccn2)cc1 | 73.2%
COC(=O)c1cccc2c1N(C)c1c(cccc1C(=O)OC)CC2 | 101%
COc1cc(NC(N)=NCCC(C)(C)c2ccc(C(F)(F)F)cc2)ncc1C#N | 4.93% (active)
Cn1c(=O)c2[nH]c(C3CC=CCC3)nc2n(C)c1=O (stereo not given) | 72.3%
COc1cc2c(cc1O)CCN1C[C@@H](CC(C)C)[C@@H](O)C[C@@H]21 | 88.4%
Cc1ccc(C(=O)C2=Cc3cc4ccccc4n3Cc3cnnn32)cc1 | 95.8%
O=C(O)COc1ccc(-c2cssc2=S)cc1 | 88.9%
COc1ccc2c(c1)C(c1cc(OC)c3c(c1)OCO3)C1=C(COC1=O)N2 (stereo not given) | 62%
COc1ccccc1CNCCCN1C(=O)c2ccc3c4c(ccc(c24)C1=O)C(=O)N(CCCNCCCCNCCCN)C3=O | -1.99% (active)
C=C1C(=O)O[C@H]2[C@H]1CC/C(COC(=O)NCc1ccccc1OC)=C\CC[C@@]1(C)O[C@@H]21 | 22%
Cc1ccc(CSC(=N)N)cc1C | 87.7%
COc1ccc(Nc2nn3c(C)cc(C)nc3c2C(=O)Nc2ccc(C)cc2)c(OC)c1 | 82%
CC(O)CN1CCCCC1 (stereo not given) | 86.3%
C=C[C@@H]1C[C@H](O)Cc2ccccc2N1 | 99.5%

Compound | growth
Brc1cccc(-c2cc(-c3ccc4nccnc4c3)[nH]n2)c1 | 38.8% [25 µM]
COc1ccc(-c2cnnn2-c2nonc2-n2cccc2)cc1OC | 72.2%
CCOC(=O)c1cn2c3c(cc(C)cc3c1=O)C(=O)/C(=C/c1ccccc1)C2 | 57.6%
O=C(Nc1cccc(-n2cc(-c3ccncc3)c(-c3ccc(Cl)c(O)c3)n2)c1)Nc1ccc(Cl)c(Cl)c1 | 21%
COc1cc(NC(=O)SC2=NCCS2)cc(OC)c1 | 93.6%
COc1ccc(-c2cc3c(OC)c(OC)c(OC)cc3oc2=O)cc1 | 77.9%
Brc1cccc(-c2cc(-c3ccc4c(c3)OCCCO4)[nH]n2)c1 | 60.1% [25 µM]
CC(C)(C)c1[nH]nc2c1C(c1cc3ccccc3[nH]c1=O)Nc1cc(C(=O)Nc3ccc(Cl)cc3)ccc1N2 (stereo not given) | 83.8%
Cc1ccc(NS(=O)(=O)c2cc(C)ccc2C)cc1 | 65.5%
Cn1cnc2c(N3CCN(C(=O)OCc4ccc5c(Cl)cc(Cl)c(O)c5n4)CC3)nc(Cl)nc21 | 48.2%
COc1cc(Cn2cc3c(c2)-c2oncc2CC3)cc(OC)c1OC | 27.5%
COc1ccc(-c2c(-c3cc(OC)c4c(c3)OCO4)noc2N)cc1 | 36.1%
CCOC(=O)c1c(NS(=O)(=O)c2ccc(C)cc2)sc2c1CCC1(C2)OCCO1 | 82.6%
O=C1NN(C(=O)c2ccc(Cl)cc2)C(c2ccccc2)=N/C1=C\c1cn(-c2ccccc2)nc1-c1ccccc1 | 90.6%
Nc1cc2c([nH]c[n+]2CC#CCCl)c(SCC#CCCl)n1 | -76.8% (active)
CN1C=CN(Cc2ccc(-c3ccccn3)nc2)[CH-]1.CN1C=CN(Cc2ccc(-c3ccccn3)nc2)[CH-]1.[Au+3] | 83.5%
Cc1ccc2nc(-c3cc4c([nH]c5ccccc54)c(-c4ccc(F)c(F)c4)n3)[nH]c2c1 | 65.4%
COc1cc(-c2nn(-c3cccc(NC(=O)c4ccc(Cl)c(C(F)(F)F)c4)c3)cc2-c2ccncc2)ccc1Cl | 37.1%
COc1ccc(-c2nc3sccn3c2/C=C/C(=O)c2cc(F)cc(F)c2)cc1 | 60.5%
CCCCCCN1CSC(=S)N(CCCCCC)C1 | 79.3%
